Measured values reported in PubChem BioAssay (Tox21).
Inconclusive results are not listed. A number with no mark means an inactive call. The source made the active and inactive calls. Calls come from the whole dose curve; as a rule, active = well fitted activation curve with a large enough effect in the repeat runs; inconclusive = weak or mixed curves; inactive = flat fitted curve, though single readings scatter.

biological target: Nuclear receptor subfamily 1 group I member 2 (Homo sapiens) (UniProt O75469); test: Human pregnane X receptor (PXR) activation by small molecules, qHTS assay (AID 1346985); conditions: DPX-2 HepG2 CYP3A4-luciferase, 24 h; series mostly up to 38.3 µM; activation: at the top concentration; note: nearly all actives have a fitted effect of over 40% in size
Excerpt: National Center for Advancing Translational Sciences [NCATS]
NIH Chemical Genomics Center [NCGC]
U.S. Environmental Protection Agency [EPA]
National Institutes of Environmental Health Sciences [NIEHS]
National Toxicology Program [NTP]
The Pregnane X receptor (PXR), a ligand activated nuclear receptor plays a critical role in the regulation of genes involved in drug metabolism and transporters. Activation of PXR may be involved in the unwanted adverse drug-drug interactions. […] Therefore, identification of compounds with the potential for PXR activation can be of importance in improving the efficacy of drugs with less toxicity and avoiding drug-drug interactions.
DPX-2 (Puracyp, Inc.) cell lines, used for screening against human PXR activation has HepG2 cells co-transfected with a PXR response element and a luciferase construct containing CYP3A4 promoter. Increase in luciferase activity can be used to identify the compounds that activate the PXR pathway.
DPX-2 cells were dispensed at 2,000 cells per well in 5uL of assay medium into white, solid-bottom 1536-well plates using a Multidrop Combi dispenser (Thermo Scientific). The assay plates were incubated at 37C for 5hr before transferring 23nL of test compounds dissolved in DMSO and positive control via Pintool station (Wako). The assay plates were incubated at 37C for 24hr. Then 5ul One-Glo assay reagent (Promega) was added to each plate by a Flying Reagent Dispenser (FRD, Aurora Discovery) and following 30 min incubation at room temperature, luciferase activity was quantified on a ViewLux plate reader (Perkin Elmer).
% is set by controls: 0 for no effect and ±100 for the full control effect; potency is the fitted concentration of half-maximal effect.

SMILES	Potency	activation
CN(C)[C@@H]1C(=O)C(C(N)=O)=C(O)[C@@]2(O)C(=O)C3=C(O)c4c(O)cccc4[C@@](C)(O)[C@H]3[C@H](O)[C@@H]12	inactive	
COP(=O)(OC)OC=C(Cl)Cl		25.6%
O=C(O)C(Cl)Cl		-1.17%
OCCOc1ccccc1		-2.8%
CCCCCCCCCCCCOS(=O)(=O)O		13.3%
O=c1[nH]c(=O)n(Cl)c(=O)n1Cl		1.52%
CCOP(=S)(OCC)Oc1ccc2c(C)c(Cl)c(=O)oc2c1	14.1 µM (active)	
CC(=O)[O][Hg][c]1ccccc1	10 µM (active)	
C1CCC(NC2CCCCC2)CC1		-4.25%
Oc1ccccc1-c1ccccc1		4.33%
CCNc1nc(Cl)nc(NCC)n1		8.56%
C[C@]12CCC(=O)C=C1CC[C@@H]1[C@@H]2CC[C@]2(C)C(=O)CC[C@@H]12		27.2%
O=C(O)C(Cl)(Cl)Cl		10.8%
